Out of some 58,000 sequences screened, about 3,600 (6.2%) were called active. Rule as the data show it: active = GI50 up to about 1.1 µM and inactive = higher. The sample as a whole holds a higher share of actives than the screen did. Potency and affinity values are given separately.

This assay deals with NCI-H23.
“mu-(1,7-nanodiamine-N,N')bis-(cis-aminedichloroplatimum (II)), CHEMBL2146215”: growth was halved (GI50) at 4.37 µM.
Then CISPLATIN, CHEMBL11359, with 0.783 µM; and “[Bis(aminomethyl)pentamethylenesilane]tetrachloropaltinum(IV), CHEMBL2146204”, with 1.51 µM; and “[Bis(aminomethyl)pentamethylenesilane]dichloropaltinum(II), CHEMBL2146202”, with 4.59 µM.
Then “[Bis(aminomethyl)dimethylsilane]tetrachloroplatinum(IV), CHEMBL2146190”, with 3.98 µM; and “[Bis(aminomethyl)tetramethylenesilane]dichloropaltinum(II), CHEMBL2146205”, with 13.5 µM.
Then “[Bis(aminomethyl)tetramethylenesilane]tetrachloropaltinum(IV), CHEMBL2146189”, with 3.33 µM; and “[Bis(aminomethyl)diethylsilane]tetrachloroplatinum(IV), CHEMBL2146203”, with 2.79 µM.

The values are drawn from ChEMBL document CHEMBL1201862, “PubChem BioAssay data set” (2004).
